Measured values as given in PubChem BioAssay (NCI).
Compounds without any hit were thinned out: in the full panel of roughly 79,000, 15% have a hit. Values without a mark were called inactive. Calls of active or inactive are those of the source. No stated cut-off is given here; in the data, active means growth inhibition above about 70%; inactive means the rest.

Assays:
[1] = NCI Yeast Anticancer Drug Screen. Data for the rad50 strain (AID 155);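 further: 0% = growth of vehicle-only cultures of the same strain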; details: S. cerevisiae rad50 strain growth inhibition, active compounds read high
Outline: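 DNA repair mutant yeast, compound exposure, growth read-out; inhibition is taken relative to vehicle.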

[2] = NCI Yeast Anticancer Drug Screen. Data for the mec2-1 strain (AID 157); details: S. cerevisiae mec2-1 strain, active compounds read high
Outline: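 Vehicle-treated cultures served as reference for growth inhibition of compound-exposed mec2-1 yeast.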

[3] = NCI Yeast Anticancer Drug Screen. Data for the sgs1 mgt1 strain (AID 161);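 further: 0% = growth of cultures given vehicle only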; details: S. cerevisiae sgs1 mgt1 strain, active compounds read high
Outline: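 Mutant yeast exposed to compound; growth scored against vehicle-only wells.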

[4] = NCI Yeast Anticancer Drug Screen. Data for the cln2 rad14 strain (AID 165);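 further: 0% = growth equal to vehicle treated cultures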; details: S. cerevisiae cln2 rad14 strain, active compounds read high
Outline: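 Each compound was tested on cln2 rad14 yeast. Inhibition of growth was calculated against vehicle-exposed controls.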

[5] = NCI Yeast Anticancer Drug Screen. Data for the bub3 strain (AID 167); details: S. cerevisiae bub3 mutant strain, active compounds read high
Outline: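 In this screen, a yeast mutant lacking normal mitotic checkpoint function is challenged with compound. Relative growth versus vehicle gives the inhibition value.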

[6] = NCI Yeast Anticancer Drug Screen. Data for the mlh1 rad18 strain (AID 175); details: S. cerevisiae mlh1 rad18 strain growth inhibition, active compounds read high
Outline: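 Vehicle-treated cultures served as the reference for growth inhibition in a yeast strain carrying DNA damage repair alterations exposed to each compound.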

[7] = at 5.0 µM (retest, dose inferred, filed as 0.5)
[8] = at 50.0 µM (retest, dose inferred, filed as 5.0)

Compound | growth inhibition [1, 7] | growth inhibition [1, 8] | growth inhibition ([1]; at 50.0 µM) | growth inhibition [2, 7] | growth inhibition [2, 8] | growth inhibition ([2]; at 50.0 µM) | growth inhibition [3, 7] | growth inhibition [3, 8] | growth inhibition ([3]; at 50.0 µM) | growth inhibition [4, 7] | growth inhibition [4, 8] | growth inhibition ([4]; at 50.0 µM) | growth inhibition [5, 7] | growth inhibition [5, 8] | growth inhibition ([5]; at 50.0 µM) | growth inhibition [6, 7] | growth inhibition [6, 8] | growth inhibition ([6]; at 50.0 µM)
CC(C)O[C@H]1N(C2CC(N=[N+]=[N-])C(CO)O2)C(=O)NC(=O)[C@]1(C)Br (some centres not stated) | 14% | 48% | 87.1% (active) | -6% | 57% | 91.2% (active) | 0% | 56% | 90.5% (active) | 4% | 37% | 89% (active) | -7% | 40% | 90.5% (active) | -4% | 63% | 91.1% (active)
Cc1cc(N(CCOS(C)(=O)=O)CCOS(C)(=O)=O)ccc1C=Nc1cc(Br)c(O)c(Br)c1 | 4% | 71% (active) | 82.5% (active) | -93% | 63% | 72.6% (active) | 2% | 53% | 84.2% (active) | 4% | 43% | 50.4% | 2% | 24% | 21.1% | 22% | 91% (active) | 95.8% (active)
CCCCC(=O)OC1=C(Br)C(=O)c2ccccc2C1=O | 20% | 98% (active) | 96.3% (active) | 24% | 100% (active) | 63% | 10% | 96% (active) | 81.1% (active) | 3% | 88% (active) | -11.8% | 14% | 97% (active) | 13.8% | 37% | 98% (active) | 75.3% (active)
Cc1c2ncccc2cc2oc3ccccc3c(=O)c12 | 67% | 9% | 62.7% | 24% | 78% (active) | 14.8% | 37% | 6% | 24.4% | 16% | 37% | 13.8% | 15% | 75% (active) | 19.9% | 23% | 10% | 68.7%
O=C(O)c1c[nH]c2cc(Cl)ccc2c1=O | 4% | -5% | -1.55% | 1% | 5% | -20.9% | -8% | -3% | -22.1% | 2% | 1% | 90.9% (active) | 1% | -2% | -19.8% | -1% | -4% | 12.2%
OC(CBr)c1cc(-c2ccccc2)nc2ccccc12 (configuration not stated) | -3% | 98% (active) | -5.25% | -2% | 96% (active) | 18.1% | -3% | 97% (active) | 41.8% | -17% | 93% (active) | -24.7% | 1% | 99% (active) | 69.3% | -3% | 97% (active) | 28.2%
Oc1cccc(/C=C/c2ccncc2)c1 | 0% | 28% | 75.1% (active) | -4% | 13% | 37.6% | -3% | 25% | 65.5% | -6% | 15% | 25.9% | -6% | 22% | 63.8% | -1% | 12% | 65.5%
CCCCc1c2c(nc3c1CCc1cc4cc5c(nc4nc1-3)-c1nc3c(c(CCCC)c1CC5)CCCC3=O)C(=O)CCC2 | 71% (active) | 97% (active) | 97.7% (active) | 86% (active) | 97% (active) | 97.2% (active) | 54% | 97% (active) | 98% (active) | 90% (active) | 96% (active) | 95.9% (active) | 97% (active) | 96% (active) | 97.2% (active) | 86% (active) | 96% (active) | 97.3% (active)
COc1ccc2c(N3CCN(C(=O)C(Cl)(Cl)Cl)CC3)cc(C)nc2c1 | 2% | 4% | 2.05% | 1% | 0% | 0.2% | 1% | 0% | -24.6% | 0% | 0% | -2.9% | 0% | 7% | -0.5% | 3% | 4% | 2.75%
CCc1c(C)[nH]c(-c2csc(N)n2)c1C | -1% | 93% (active) | -4.25% | 1% | 95% (active) | 83.9% (active) | -1% | 94% (active) | 2.8% | 1% | 93% (active) | 31.7% | 4% | 92% (active) | 67.8% | 2% | 93% (active) | 56.8%
CCCCCCCCCCC(O)CN1CCN(c2cccc(Cl)c2)CC1 (configuration not stated) | 95% (active) | 98% (active) | 98.9% (active) | 99% (active) | 99% (active) | 98.7% (active) | 99% (active) | 99% (active) | 99.2% (active) | 97% (active) | 98% (active) | 97.2% (active) | 96% (active) | 99% (active) | 90.3% (active) | 99% (active) | 99% (active) | 99.2% (active)
O=C1c2ccccc2C(=O)c2sc(Nc3ccc([N+](=O)[O-])cc3)nc21 | 89% (active) | 98% (active) | 60.3% | 91% (active) | 99% (active) | 77.4% (active) | 99% (active) | 99% (active) | 58.1% | 62% | 99% (active) | 29% | 100% (active) | 99% (active) | 80.7% (active) | 90% (active) | 99% (active) | 84.5% (active)
O=C1/C(=C/c2ccc([N+](=O)[O-])cc2)Sc2scc(-c3cccc([N+](=O)[O-])c3)[n+]21 | 69% | 98% (active) | 83.5% (active) | 69% | 98% (active) | 89.5% (active) | 96% (active) | 99% (active) | 90.6% (active) | 53% | 98% (active) | 90.6% (active) | 99% (active) | 99% (active) | 87% (active) | 51% | 99% (active) | 91.1% (active)
C/C(=N\NC(=S)N1CCN(c2cnccn2)CC1)c1ccccn1 | 24% | 98% (active) | 91.4% (active) | 23% | 99% (active) | 89.9% (active) | 19% | 99% (active) | 86.1% (active) | 10% | 99% (active) | 88.2% (active) | 30% | 99% (active) | 85.3% (active) | 28% | 99% (active) | 91.7% (active)
O=S(=O)(ON=C1C=CC(=NOS(=O)(=O)c2ccccc2)C=C1)c1ccccc1 | 27% | 44% | 95.2% (active) | 6% | 55% | 94% (active) | 21% | 48% | 95% (active) | 16% | 54% | 94.1% (active) | 14% | 54% | 96.7% (active) | 48% | 76% (active) | 96% (active)
CC(C)/C(Cl)=N/OC(=O)Nc1ccc(OC(F)(F)F)cc1 | 2% | 98% (active) | 81% (active) | -30% | 98% (active) | 88.3% (active) | 39% | 98% (active) | 83.5% (active) | -7% | 97% (active) | 76.2% (active) | -27% | 98% (active) | 85.5% (active) | -7% | 97% (active) | 77.1% (active)
CCCCCCCCCCCCCC(=O)CBr | 11% | 84% (active) | 87.5% (active) | 4% | 85% (active) | 80.1% (active) | 35% | 99% (active) | 84.5% (active) | 2% | 68% | 66.2% | 9% | 98% (active) | 85.8% (active) | 5% | 90% (active) | 81.1% (active)
Cc1ccc(SSCCCS(=O)O)cc1 | -1% | -93% | 61.1% | -3% | 60% | 50.7% | 6% | 78% (active) | 83.8% (active) | -12% | 41% | 60.1% | 4% | 82% (active) | 66.3% | 3% | 66% | 75.2% (active)
COC(C(=O)C1=C2Oc3c4c(cc(O)c3C(=O)C2C2=C(CCCC2)C1=O)OC(C)(C)C=C4)C(C)CCC=C(C)C (configuration not stated) | 6% | 90% (active) | 74.2% (active) | -1% | 90% (active) | 79% (active) | 3% | 90% (active) | 78.5% (active) | -5% | 90% (active) | 80.9% (active) | 4% | 92% (active) | 78% (active) | 4% | 92% (active) | 80.2% (active)
